Screen size: about 360,000 compounds; about 16,000 (4.4%) were called active. Another 9% or so got no clear call; they are omitted. The sample as a whole holds a higher share of actives than the screen did. A number with no mark means an inactive call. Calls follow the shape of the dose curve; as a rule, active = well fitted inhibition curve with a large enough effect; inconclusive = small, poorly fitted or top-dose-only effect; inactive = no such curve, though single readings can be large or run the other way.
These molecules were tested against Bromodomain adjacent to zinc finger domain protein 2B (Homo sapiens) (UniProt Q9UIF8) (assay: qHTS Assay for Inhibitors of BAZ2B). Details: AlphaScreen BAZ2B-H3K14Ac peptide displacement; series mostly up to 114 µM; activity change, negative = inhibition: at the top concentration.
Method in brief: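 Complex of BAZ2B and biotin-H3K14Ac (50 nM apiece) forms over 30 min at RT, then faces library compounds up to 110 uM for another 30 min; AlphaScreen beads added, 20 min dark incubation, luminescence read.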
% is scaled to controls: 0 for no effect and ±100 for the full control effect; potency is read from the fitted curve at half-maximal effect.
Also: nearly all actives have a fitted effect of over 60% in size.

Sequence of Bromodomain adjacent to zinc finger domain protein 2B (Homo sapiens) (Q9UIF8 whole entry, looked up, the tested form may be a part): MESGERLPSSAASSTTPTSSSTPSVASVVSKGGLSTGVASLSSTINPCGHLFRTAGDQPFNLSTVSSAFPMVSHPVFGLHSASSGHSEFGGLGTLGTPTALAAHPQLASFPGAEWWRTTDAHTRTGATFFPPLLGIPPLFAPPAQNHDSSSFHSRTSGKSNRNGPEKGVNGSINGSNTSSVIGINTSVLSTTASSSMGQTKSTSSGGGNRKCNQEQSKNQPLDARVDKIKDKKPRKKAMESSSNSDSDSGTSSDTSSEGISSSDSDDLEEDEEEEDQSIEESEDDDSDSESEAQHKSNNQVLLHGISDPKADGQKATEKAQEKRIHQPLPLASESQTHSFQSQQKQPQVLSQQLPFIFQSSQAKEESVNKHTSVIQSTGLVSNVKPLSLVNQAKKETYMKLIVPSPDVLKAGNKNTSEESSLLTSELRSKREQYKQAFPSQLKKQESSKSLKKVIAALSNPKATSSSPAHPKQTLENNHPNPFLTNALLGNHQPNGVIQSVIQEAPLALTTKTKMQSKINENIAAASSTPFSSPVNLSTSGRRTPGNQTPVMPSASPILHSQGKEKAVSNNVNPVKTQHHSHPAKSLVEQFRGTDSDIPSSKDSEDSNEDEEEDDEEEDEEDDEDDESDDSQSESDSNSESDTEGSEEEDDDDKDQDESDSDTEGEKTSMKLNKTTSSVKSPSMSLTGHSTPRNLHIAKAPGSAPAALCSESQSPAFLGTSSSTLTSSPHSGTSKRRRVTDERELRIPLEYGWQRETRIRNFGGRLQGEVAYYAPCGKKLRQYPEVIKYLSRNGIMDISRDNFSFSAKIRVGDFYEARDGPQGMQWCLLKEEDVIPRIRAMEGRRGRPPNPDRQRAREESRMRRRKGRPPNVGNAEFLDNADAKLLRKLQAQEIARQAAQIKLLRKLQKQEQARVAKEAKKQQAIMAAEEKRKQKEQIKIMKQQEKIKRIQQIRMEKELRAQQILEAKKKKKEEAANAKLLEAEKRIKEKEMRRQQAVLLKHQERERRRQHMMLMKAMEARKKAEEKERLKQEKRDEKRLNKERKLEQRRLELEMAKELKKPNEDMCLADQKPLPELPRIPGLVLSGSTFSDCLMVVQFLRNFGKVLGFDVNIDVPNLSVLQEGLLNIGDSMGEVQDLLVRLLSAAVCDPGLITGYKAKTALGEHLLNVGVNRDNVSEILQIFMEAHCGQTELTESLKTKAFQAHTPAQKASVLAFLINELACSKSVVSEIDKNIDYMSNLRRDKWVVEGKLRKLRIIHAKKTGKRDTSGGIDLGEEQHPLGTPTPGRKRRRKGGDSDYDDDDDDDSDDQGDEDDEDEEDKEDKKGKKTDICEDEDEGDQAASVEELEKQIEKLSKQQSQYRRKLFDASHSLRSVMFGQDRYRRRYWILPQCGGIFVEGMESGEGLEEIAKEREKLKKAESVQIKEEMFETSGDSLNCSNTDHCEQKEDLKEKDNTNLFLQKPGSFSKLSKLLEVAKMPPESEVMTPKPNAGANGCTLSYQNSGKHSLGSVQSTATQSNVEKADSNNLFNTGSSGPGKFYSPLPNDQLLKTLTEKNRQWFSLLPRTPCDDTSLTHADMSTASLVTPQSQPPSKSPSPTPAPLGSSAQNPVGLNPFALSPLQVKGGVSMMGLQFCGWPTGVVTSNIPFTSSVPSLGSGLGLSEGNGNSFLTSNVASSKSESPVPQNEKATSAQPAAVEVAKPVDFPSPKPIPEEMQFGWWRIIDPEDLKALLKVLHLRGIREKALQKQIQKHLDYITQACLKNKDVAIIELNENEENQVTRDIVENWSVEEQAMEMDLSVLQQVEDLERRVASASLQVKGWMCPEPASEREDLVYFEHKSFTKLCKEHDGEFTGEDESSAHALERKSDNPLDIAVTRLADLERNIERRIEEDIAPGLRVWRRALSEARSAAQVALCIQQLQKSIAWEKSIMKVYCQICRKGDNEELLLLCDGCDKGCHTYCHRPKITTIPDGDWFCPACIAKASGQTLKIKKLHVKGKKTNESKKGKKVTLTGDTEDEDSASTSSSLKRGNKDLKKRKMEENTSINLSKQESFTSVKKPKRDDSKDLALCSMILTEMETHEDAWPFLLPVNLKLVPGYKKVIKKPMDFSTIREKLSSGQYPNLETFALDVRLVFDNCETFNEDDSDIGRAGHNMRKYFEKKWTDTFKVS

In order of falling “activity change, negative = inhibition” value:
1. CCC(=O)N1CCc2cc(Br)cc(S(=O)(=O)CCC(=O)NCCc3ccc(OC)c(OC)c3)c21  27%
2. Cc1cc2nc(-c3ccc(NC(=O)c4cccnc4)cc3)oc2cc1C  11.6%
3. Cc1sc2nc(CSCC(=O)NC3CCCCC3)[nH]c(=O)c2c1C  9.45%
4. Cc1sc2nc(CSCC(=O)Nc3c(Cl)cccc3Cl)[nH]c(=O)c2c1C  9.3%
5. O=C(Nc1ccccc1)c1ccco1  6.6%
6. CCc1cc2c(cc3c(=O)n(CC(=O)N4CCN(c5cc(Cl)ccc5C)CC4)ncn32)s1  5.16%
7. COc1ccc(-n2c(SC)nc3sc4c(c3c2=O)CCN(C(C)=O)C4)cc1  4.86%
8. CNC(=O)c1cc2c(ccc3ccccc32)oc1=N  4.85%
9. COc1ccc(-c2c3c(=O)n(C)c(=O)n(C)c3c3c(C)nc4ccccc4n23)cc1  4.79%
10. CCOc1ccc(NC(=O)C2CCN(S(=O)(=O)c3cc(-c4noc(C)n4)ccc3C)CC2)cc1  4.51%
11. O=C(CSc1ccccc1)Nc1ccc(C(=O)Nc2cccc(O)c2)cc1  3.89%
12. O=C(COC(=O)c1ccccc1SCC(=O)N1CCCC1)Nc1ccccc1OC(F)F  3.45%
13. CC(C)(C)OC(=O)N/N=C/c1cn(-c2ccccc2)nc1-c1cccnc1  3.33%
14. CCc1cccc(C)c1NS(=O)(=O)c1ccc(-c2cc(C)no2)s1  2.64%
15. CC1(C)NC(=O)N(CCOc2cccc(Oc3ccccc3)c2)C1=O  2.52%
16. Cc1ccccc1NC(=O)Cn1c(=O)n(CCc2ccccc2)c(=O)c2ccccc21  1.27%
17. Cc1cc2c(cc1S(=O)(=O)CCC(=O)Nc1ccc(OC(F)(F)F)cc1)OCC(=O)N2  1.13%
18. COc1cccc(N=C2SC(C(=O)Nc3cccc(Cl)c3)CC(=O)N2C)c1 (centres undefined)  0.78%
19. Cc1cccc(NC(=O)c2ccc(F)c(S(=O)(=O)N(C)C3CCCCC3)c2)c1  0.102%
20. C=CCn1c2ccccc2c2nnc(SC(CC)C(=O)Nc3nc(C)c(C(=O)OCC)s3)nc21 (centres undefined)  0.0442%
21. Cc1ccc2oc3c(c(=O)c2c1)C(c1ccc([N+](=O)[O-])cc1)N(CCCN1CCOCC1)C3=O (centres undefined)  -0.558%
22. Cc1ccc(-n2ncc3c(N4CCC(C(N)=O)CC4)ncnc32)cc1  -0.637%
23. O=C(Cn1ncc2c3ccccc3n(Cc3ccccc3)c2c1=O)NC1CCCCCC1  -0.79%
24. O=C(O)c1ccc(Cn2c(SCc3ccc(F)cc3)nc3ccncc32)cc1  -1.05%
25. CCOC(=O)c1ccc[n+](CC(=O)Nc2ccccc2OC(F)F)c1  -1.09%
26. CCOc1ccc(NC(=O)c2c(NCc3cccc(OC)c3OC)sc3c2CCC3)cc1  -1.31%
27. Cc1ccccc1CNC(=O)c1ccc(NC(=O)N2CCCCc3ccccc32)cc1  -1.37%
28. Cc1ccc(OCC(=O)NCCCNC(=O)c2cccnc2)cc1C  -1.83%
29. CCOc1ccc(CNC(=O)c2ccc3nc(CC)c(CC)nc3c2)cc1OC  -2.35%
30. CCc1nc2cccnc2n1-c1ccc(CC(=O)Nc2c(C)cccc2C)cc1  -2.4%
31. Cc1cc(C)cc(OCC(=O)Nc2nc(-c3ccc(F)cc3)ns2)c1  -2.4%
32. CCN1CCN(c2ncnc3c2cnn3-c2ccc(C)c(C)c2)CC1  -2.62%
33. CN(C)C(=O)c1coc2nc3ccccc3nc12  -3.28%
34. COc1ccc2oc(=N)c(C(=O)Nc3ccc(Br)cc3)cc2c1  -3.61%
35. COc1cc(NC(=O)Cn2nc(-c3ccc(C)c(C)c3)ccc2=O)cc(OC)c1  -3.69%
36. COc1ccc(CCC(=O)NCCc2csc(-c3ccc(Cl)cc3)n2)cc1  -4.25%
37. Cc1cccc(NC(=O)c2cccc(S(=O)(=O)N3CCCC3)c2)n1  -4.94%
38. Cc1ccc(N/C=C/C(=O)c2ccccc2)cc1C  -4.96%
39. CC(=O)N1CCCc2cc(S(=O)(=O)Nc3ccc(Cl)cc3F)ccc21  -5.37%
40. CCC(=O)N1N=C(c2ccc(OC)cc2)CC1c1cn(-c2ccccc2)nc1-c1cccs1 (centres undefined)  -5.53%
41. CC(C)NC(=O)C1CCC(Cn2c(=O)c3sccc3n(Cc3ccc(F)cc3)c2=O)CC1 (centres undefined)  -5.59%
42. O=C(OCN1C(=O)c2ccccc2C1=O)/C(=C\c1ccco1)NC(=O)c1ccccc1  -5.64%
43. CCn1c2ccccc2c2nnc(SCC(=O)O)nc21  -5.77%
44. CCOCCCNC(=O)c1c(NC(=O)c2nc(SC)ncc2Cl)sc2c1CCCC2  -6%
45. Cc1cccc(NC(=S)NCCc2ccc(Cl)cc2)c1C  -6.6%
46. Fc1ccc(N2CCN(Cc3cnc(Oc4ccc(Br)cc4)s3)CC2)cc1  -9.51%
47. Cc1ccc(CNC(=O)CSC2=Nc3ccccc3C3=NC(C)C(=O)N23)cc1 (centres undefined)  -9.55%
48. COc1c(Cl)cc(C(=O)N(Cc2ccccc2F)C2CCS(=O)(=O)C2)cc1Cl (centres undefined)  -9.74%
49. Cc1cc(F)ccc1NC(=S)NCCc1ccccc1  -10.7%
50. O=C(COc1ccccc1)NCc1ccc2c(c1)CCN2C(=O)c1ccc(F)cc1  -11.4%
51. Cc1ccccc1Nc1nnc(SCC(=O)c2cc3ccccc3o2)s1  -11.7%
52. Cc1ccc(-c2nn(CCC(=O)Nc3ccc(Cl)c(Cl)c3)c(=O)c3ccccc23)cc1  -11.8%
53. Cc1cc(C)cc(NC(=O)CSc2nc3nccnc3c(=O)n2CCc2c[nH]c3ccccc23)c1  -12.2%
54. Cc1ccc(C)c(CN2C(=O)c3ccccc3S(=O)c3ccc(C(=O)N4CCOCC4)cc32)c1 (centres undefined)  -12.7%
55. Cc1cc(C)cc(NC(=O)CSc2oc(-c3ccccc3)nc2S(=O)(=O)c2ccc(Cl)cc2)c1  -13%
56. CCCCCn1c(=O)[nH]c2cc(C(=O)Nc3ccc(F)cc3)ccc2c1=O  -13.7%
57. COc1cccc(C(=O)NC2=NC(c3ccc(N(C)C)cc3)CC(=O)N2)c1 (centres undefined)  -14.6%
58. CCCN1CCN(CCCNC(=O)c2ccc3nc(Cc4ccccc4)oc3c2)CC1  -14.6%
59. COc1ccc(Cl)cc1NC(=O)c1sc2nc3c(cc2c1N)CN(C)CC3  -14.9%
60. COc1ccc(Br)cc1/C=N/NC(=O)c1cccc(S(=O)(=O)N2CCOCC2)c1  -15.1%
61. CCOC(=O)c1ccc(CSc2nnc3cc(C)c4ccccc4n23)cc1  -15.6%
62. CCOc1ccc(CNC(=O)c2ccc(CS(=O)c3ccccc3)o2)cc1 (centres undefined)  -17.4%
63. Cc1ccc(CCNC(=O)c2ccc3c(c2)N(Cc2cc(C)ccc2C)C(=O)c2ccccc2S3=O)cc1 (centres undefined)  -17.4%
64. COc1cc(Cl)c(C)cc1NC(=O)CCc1nc2cccnc2n1Cc1cccs1  -18%
65. O=C(NCc1cccc(CNC(=O)Nc2cccc(O)c2)c1)Nc1cccc(O)c1  -18.9%
66. COCCNCCOCCOc1cccc(OC)c1  -19%
67. CC(C)(C)c1ccc(OCC(=O)N2CCC(c3nc4ccccc4s3)CC2)cc1  -19.1%
68. CCOc1ccc(C(=O)c2cn(Cc3ccccc3OC)c3ccc(F)cc3c2=O)cc1  -19.9%
69. CCOC(=O)c1c(C)[nH]c(C)c1S(=O)(=O)N1CCCC(C(=O)NCc2ccccc2Cl)C1 (centres undefined)  -21.1%
70. CCOC(=O)N1CCc2c(sc(NCc3cccc(F)c3)c2C(=O)Nc2ccccc2OCC)C1  -24.5%
71. O=C(Nc1nnc(CCOCCOCCc2nnc(NC(=O)c3ccco3)s2)s1)c1ccco1  -25.7%
72. O=C(Nc1cccnc1)c1ccc(Cl)cc1[N+](=O)[O-]  -25.8%
73. O=C(COc1ccc(/C=N/NC(=O)c2ccc(O)cc2)cc1)Nc1ccc([N+](=O)[O-])cc1  -26.7%
74. CCOC(=O)c1cc(-c2ccccc2)n(-c2cccc(C(=O)Nc3cc(OC)cc(OC)c3)c2)c1C  -27.3%
75. O=C(NCCCn1ccnc1)c1cc(-c2ccccc2)on1  -27.5%
76. Cc1ccc(Nc2nnc(SCC(=O)c3cc4ccccc4o3)s2)cc1C  -32.6%
77. CC1CCCCN1CC(=O)N1CCCc2c1c(=O)oc1ccc(OCc3ccccc3)cc21 (centres undefined)  -34%
78. CCN(CC)S(=O)(=O)c1ccc2c(c1)N(CC(=O)NCC(C)c1ccccc1)C(=O)CO2 (centres undefined)  -35.7%
79. COc1ccc(N2CCN(Cc3nnc(-c4ccccc4)o3)CC2)cc1  -35.9%
80. O=C(/C=C/c1ccco1)NC(=S)Nc1ccccc1Br  -36.4%

For CN(C)c1ccc(Nc2c3c4c(cccc4n(C)c2=O)C(=O)c2ccccc2-3)cc1, the Potency was 1.58 µM (active).
For Cc1ncc(CO)c(/C=N/NC(=O)c2cccc(S(=O)(=O)N3CCCC3)c2)c1O, the Potency was 28.2 µM (active).
With COc1ccc(N2CCN(Cc3ccc(Br)s3)CC2)cc1 the Potency was 17.8 µM (active).
In the case of COC(=O)C1=C(C)N(C(C)c2ccccc2)C(=O)/C1=C\c1ccco1 (centres undefined), the Potency is reported as 20 µM (active).
O=C(Nc1nc(-c2ccco2)c(-c2ccco2)s1)c1ccco1 was tested, and the Potency was 44.7 µM (active).
In the case of COc1cccc(-c2nn(-c3ccccc3)cc2/C=C(\C#N)C(=O)NCCCn2ccnc2)c1, the Potency is reported as 50.1 µM (active).
O=C(Nc1cccnc1)c1cc2cc(Br)ccc2oc1=O was tested, and the Potency was 79.4 µM (active).
With Cc1ccc(-c2nc(SCC(=O)Nc3ccccc3OC(F)F)c3c(C)c(C(=O)O)sc3n2)cc1 the Potency was 44.7 µM (active).
In the case of O=[N+]([O-])C(=c1ccc2c(c1)N1C3=C(CCCC3)CC3CCCCC31N=2)[N+](=O)[O-] (centres undefined), the Potency is reported as 44.7 µM (active).
In the case of Cc1ccc(NC(=S)NCCc2ccc(Cl)cc2)c(C)c1, the Potency is reported as 79.4 µM (active).
For CSc1nnc(SCc2nc3sc(C(=O)O)c(C)c3c(=O)[nH]2)s1, the Potency was 50.1 µM (active).
For CC(O)CNCCOc1cccc(Oc2ccccc2)c1 (centres undefined), the Potency was 50.1 µM (active).
In the case of C=CCn1c2ccccc2c2nnc(SCc3[nH]c(=O)[nH]c3C(=O)CCCCC(=O)OCC)nc21, the Potency is reported as 79.4 µM (active).
Cc1ccc(NC(=O)COc2ccc(/C=N\NC(=O)c3cccnc3)cc2)cc1C was tested, and the Potency was 56.2 µM (active).
With C/C(=C\C(=O)c1ccccc1)Nc1cccc(O)c1 the Potency was 50.1 µM (active).
In the case of C/C(=C\C(=O)c1cccnc1)Nc1ccc(C)c(C)c1, the Potency is reported as 50.1 µM (active).
In the case of CNC(=O)c1cccc2nc3ccccc3nc12, the Potency is reported as 50.1 µM (active).
For CC(C)c1ccc(Nc2nnc(SCC(=O)c3nnc(-c4ccccc4)o3)s2)cc1, the Potency was 35.5 µM (active).

CCCN(C(=O)Cn1ncc2c([nH]c3ccc(C)cc32)c1=O)c1ccccc1C was tested, and the “activity change, negative = inhibition” value was 1.79% [at 57.1 µM].
